Results as given in PubChem BioAssay AID1963321 (National Center for Advancing Translational Sciences (NCATS), 2024).
Results filed as inconclusive are left out. Where a call stands in place of a potency, no number is given. A number with no mark means an inactive call. Active and inactive are the calls of the source. The call rests on the fitted dose curve.

biological target: cAMP-dependent protein kinase catalytic subunit alpha (Homo sapiens) (UniProt P17612); test: Protein Kinase A (PKA-HiBiT) enzymatic inhibition screen - Functional assay; settings: luminescence; series mostly up to 57.5 µM
Source text: National Center for Advancing Translational Sciences (NCATS),
National Institute of Health (NIH), Maryland
Discovery and optimization of novel protein-binding ligands underlies many of the methods and applications of biology, drug discovery, clinical diagnostics, and environmental toxicology. Assays for detecting the interaction of, for example, a molecule with a macromolecular target also referred to here as the target of interest (TOI) is dependent on a compatible output technology. Depending on the nature and knowledge surrounding the TOI, whether a receptor, enzyme, regulatory subunit or scaffold, or a sequence-defined nucleic acid folded into a complex tertiary structure, assay strategies can vary widely.
Here we exploit ligand-biased changes in the structural dynamics of the target protein to control reporter alpha complementation allowing a non-competitive, non-functional, non-separation measure of ligand-target interaction.
Using a chemical library of >1,200 compounds enriched for scaffolds known to be associated with the inhibition of firefly luciferase (FLuc) activity (PubChem AIDs 2309) we first illustrate and compare the Structural Dynamics Response (SDR) assay vs. the standard functional FLuc enzyme assay (2). Secondly, we show the specificity and sensitivity of the SDR for the Abelson tyrosine kinase (ABL1) compared to the serine/threonine protein kinase A, using an enriched chemical library of 128 compounds selected, in part, for activity annotated with ABL1 kinase activity using the Pharos database (3).
(1) A. S. Dixon et al., NanoLuc Complementation Reporter Optimized for Accurate Measurement of Protein Interactions in Cells. ACS Chem Biol 11, 400-408 (2016).
Chemistry & Biology, 19, 1060 - 1072 (2012).
(3) K. J. Kelleher et al., Pharos 2023: an integrated resource for the understudied human proteome. Nucleic Acids Res 51, D1405-D1416 (2023).
PROTOCOL TABLE (as described by Inglese J, Shamu CE and Guy RK. 2007)
SEQUENCE No. (e.g., 1, 2, 3, etc.); […] (e.g., C. elegans, Compounds, Incubation, Read, etc.); VALUE and DESCRIPTION.
1. Reagent. Dispense 4 uL PKA-N-HiBiT enzyme per well at a final enzyme concentration of 10 nM in buffer with 87.5 uM ATP (functional assay) into columns 2-48 of four replicate Greiner 1536-well white,solid bottom high base, medium plates per assay. Dispense respective buffer without enzyme at 4 uL/well in column 1 of assay plates using BioRaptr 2.
2. Compounds. Library compounds added at 23 nL/well by pin transfer. DMSO neutral control and H-89 positive control added at 25 nL/well, transfer by Mosquito dispenser.
3. Incubation. Incubate enzyme and compounds at room temperature for 30 min, protect from light.
4. Reagent. (Functional assay) Transfer 25 nL of kemptide peptide substrate to each well of four replicate kinase assay plates with Mosquito dispenser.
5. Incubation. (Functional assay) Kinase Enzyme incubated with peptide substrate for 3 h at room temperature, protected from light.
6. Reagent. (Functional assay) Add 4 uL/well of Kinase-Glo Plus reagent (Promega) to kinase activity assay plates.
7. Detector. (Functional assay) Luminescence measured using CCD-based camera (ViewLux) with settings as follows: Exposure, 1 sec; Gain, High; Speed, Slow; Binning, 2X.
Inglese J, Shamu CE and Guy RK, Reporting data from high throughput screening of small molecule libraries, Nature Chemical Biology, 2007, 3(8): 438-441. doi.org/10.1038/nchembio0807-438.

Compound	Potency	activity change, negative = inhibition
CNS(=O)(=O)c1ccc2c(c1)/C(=C/c1[nH]c3c(c1CCCN1CCN(C)CC1)CCCC3)C(=O)N2	inactive	–
O=C(c1cccc(Cl)c1F)N1CCN(Cc2cccc(Nc3nccs3)n2)CC1	inactive	–
Cn1cc(-c2cc3c(N4CCN(c5ncc([C@@](C)(N)c6ccc(F)cc6)cn5)CC4)ncnn3c2)cn1	inactive	–
O=S(=O)(/N=C/c1c(O)ccc2ccccc12)c1cccs1	inactive	–
CC(C)CCN1c2nc(Nc3cc(F)c(O)c(F)c3)ncc2N(C)C(=O)C1C (stereo not given)	inactive	–
Cc1c(Cl)cccc1S(=O)(=O)Nc1nc(NCCc2ccccc2)nc2c1CN(Cc1ccccc1)CC2	inactive	–
CCCCCCCCCCCCc1ccc(S(=O)(=O)Nc2nncs2)cc1	inactive	–
COc1cc(N2CCN(C)CC2)ccc1Nc1nc(N)c(C(=O)c2c(Cl)cccc2Cl)s1	inactive	–
C=CC(=O)N1CCC[C@@H](n2nc(-c3cccc(C(=O)Nc4ccc(C(C)C)c(C)c4)c3)c3c(N)ncnc32)C1	inactive	–
C[C@@H]1CN(CC(=O)Nc2ccc3c(c2)Cc2cccc(-c4cc(=O)cc(N5CCOCC5)o4)c2S3)C[C@H](C)O1	inactive	–
CN(c1ncccc1CNc1nc(Nc2ccc3c(c2)CC(=O)N3)ncc1C(F)(F)F)S(C)(=O)=O	24.3 µM (active)	–
N#Cc1cccc(-c2c[nH]c3ncnc(N4CCOCC4)c23)c1	inactive	–
CCN(CC)CCOc1ccc(Nc2ncc3cc(-c4c(Cl)cccc4Cl)c(=O)n(C)c3n2)cc1	inactive	–
CCOc1ccn(-c2ccc(F)cc2)c(=O)c1C(=O)Nc1ccc(Oc2ccnc(N)c2Cl)c(F)c1	0.0153 µM (active)	–
CC(C)(NS(=O)(=O)c1ccc2c(Cl)cnc(N=C(N)N)c2c1)C(=O)O	inactive	–
COc1cc2c(N3CCN(C(=O)Nc4ccc(OC(C)C)cc4)CC3)ncnc2cc1OCCCN1CCCCC1	inactive	–
O=c1cc(N2CCOCC2)nc2c3ccccc3ccn12	inactive	–
Cc1nc(NC(=O)N2CCC[C@H]2C(N)=O)sc1-c1ccnc(C(C)(C)C(F)(F)F)c1	inactive	–
Cc1ccc(C(=O)Nc2ccc(CN3CCN(C)CC3)c(C(F)(F)F)c2)cc1C#Cc1cnc2[nH]ncc2c1	inactive	–
CC1(C)OCCn2c1nc1c(N3CCOCC3)nc(-c3cnc(N)nc3)nc12	inactive	–

Compound	Potency	activity change, negative = inhibition
Cc1cc(Nc2ncc3c(n2)N(C)C(=O)N(c2cc(NC(=O)c4cccc(C(F)(F)F)c4)ccc2C)C3)n(C)n1	inactive	–
O=C(Nc1cc(C(F)(F)F)ccc1N1CCCCC1)c1ccncc1	inactive	–
c1ccc2c(-c3cnn4cc(-c5ccc(N6CCNCC6)cc5)cnc34)ccnc2c1	–	8.42% [at 6.37 µM]
CN1CCN(Cc2ccc(-c3cnc4[nH]cc(-c5ccc6[nH]ccc6c5)c4c3)cc2)CC1	inactive	–
Cc1ccc(NC(=O)N2CCN(c3nc(N)nc4sc(-c5cccnc5)nc34)CC2)cc1	inactive	–
CC(C)(C)n1nc(-c2cccc3ccccc23)c2c(N)ncnc21	inactive	–
CSc1cccc(Nc2ncc3cc(-c4c(Cl)cccc4Cl)c(=O)n(C)c3n2)c1	inactive	–
COc1ccccc1-c1c[nH]c2ncc(-c3cncc(C(=O)N(C)C)c3)cc12	inactive	–
O=C1CCC(N2C(=O)c3ccccc3C2=O)C(=O)N1 (stereo not given)	inactive	–
CN1CCN(CCCNc2ncc(Cl)c(-c3cc4c(C(=O)NC5CC5)cccc4s3)n2)CC1	inactive	–
COc1cc2nccc(Oc3ccc(NC(=O)Nc4ccc(F)cc4F)c(F)c3)c2cc1OC	inactive	–
Cc1cc(O)c2c(c1)C(=O)c1cc(O)cc(O)c1C2=O	inactive	–
Cc1cc(Nc2cc(N3CCN(C)CC3)nc(Sc3ccc(NC(=O)C4CC4)cc3)n2)n[nH]1	inactive	–
Nc1nc(Nc2ccc(S(N)(=O)=O)cc2)n(C(=S)Nc2c(F)cccc2F)n1	inactive	–
NC1CCC(Nc2nc(Nc3ccc(C(=O)N4CCCCC4)cc3)c3ncn(-c4cccc(F)c4)c3n2)CC1 (stereo not given)	inactive	–
C[C@@H]1CCNC(=O)c2cc3ccc(C(=O)Nc4nc5ccccc5n4CCCN(C)C)cc3n21	inactive	–
COC(=O)Nc1ccc(-c2nc(N3CCOCC3)c3cnn(C4CCN(C(=O)OC)CC4)c3n2)cc1	inactive	–
N#Cc1ccc2ncnc(NCCc3ccccc3)c2c1	inactive	–
COc1cc(N2CCC(O)CC2)ccc1Nc1nc(Nc2ccccc2S(=O)(=O)C(C)C)c2[nH]cnc2n1	inactive	–
CNC(=O)c1ccccc1Sc1ccc2c(/C=C/c3ccccn3)n[nH]c2c1	inactive	–
